Screening data deposited in PubChem by National Center for Advancing Translational Sciences (NCATS).
HttQ103 aggreg: reduces HttQ103-GFP aggregates in PC12 cells. PC12 HttQ103-GFP aggregates, Acumen cytometry, 40 h. Potency, µM (highest dose often 46.1 µM), usual class: inhibitors. hit rate 1.1% among 220,000; further: nearly all actives have a fitted effect of over 60% in size
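Quantitative HTS on tebufenozide-induced (100 nM) PC12 cells stably expressing polyQ103 Huntingtin exon 1–GFP. Reduction of bright GFP aggregates, detected by laser scanning cytometry after lysis, identified actives across the titration.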
aGal spleen mod: inhibits or activates alpha-galactosidase in human spleen homogenate | P06280 | AID 2107 | hit rate 0.008% among 240,000 | Potency, µM (series often up to 80 µM), most hits filed as inhibitors | human spleen homogenate, 4MU-alpha-Gal fluorescence, 40 min
Target sequence (P06280 32-429 limits assumed): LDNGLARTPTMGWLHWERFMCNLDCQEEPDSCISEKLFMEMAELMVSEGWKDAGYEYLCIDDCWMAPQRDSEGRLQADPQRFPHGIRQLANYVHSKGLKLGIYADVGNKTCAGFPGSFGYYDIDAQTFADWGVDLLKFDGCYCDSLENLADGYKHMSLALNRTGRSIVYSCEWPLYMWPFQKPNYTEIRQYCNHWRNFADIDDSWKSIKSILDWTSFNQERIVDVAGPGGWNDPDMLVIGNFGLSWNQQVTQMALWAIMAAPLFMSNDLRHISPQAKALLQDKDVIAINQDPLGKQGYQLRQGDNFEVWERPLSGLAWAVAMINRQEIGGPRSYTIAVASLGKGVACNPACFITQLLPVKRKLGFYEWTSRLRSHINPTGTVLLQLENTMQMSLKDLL
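Fluorogenic readout (Ex 365/Em 440 nm) of 4-methylumbelliferone released from 1 mM 4-MU-alpha-galactoside by spleen homogenate, 40 min at 37C, pH 5.0. Data normalized to no-enzyme and enzyme controls; Hill-equation AC50 from compound titrations.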
HTT ATP protect: cytoprotection in Huntington HTT-Q103 PC12 cell model. PC12 HTT-Q103 induced, cytoprotection, ATP luminescence, 40 h. Potency, µM (series often up to 56.4 µM), usual class: activators. hit rate 0.14% among 230,000. AID 1471; further: nearly all actives have a fitted effect of over 45% in size
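PC12 cells with ecdysone-inducible HTT exon 1 Q103-GFP, induced with 100 nM tebufenozide and co-treated with library compounds in a dose series (1536-well, 1500 cells/well). Cytoprotection read as ATP content by ATPlite luminescence.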
GLA inh pH 4.5: inhibitors of human alpha-galactosidase A at pH 4.5; P06280; purified enzyme, 4-MU-alpha-Gal fluorescence, pH 4.5; activity change, negative = inhibition, % at 105 µM; 230,000 tested, under 10 active
ERK EGF inh: inhibitors of EGF-stimulated ERK signaling pathway | AID 1454 | hit rate 0.41% among 130,000 | HEK293-V1b, EGF-stimulated phospho-ERK AlphaScreen | Potency, µM (series often up to 11.5 µM), actives largely listed as inhibitors; further: nearly all actives have a fitted effect of over 55% in size
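In this qHTS, HEK293 cells with stable type-1 vasopressin (V1b) receptor were exposed to compound at 37C for 30 min, stimulated 5 min with EGF at 25 nM, lysed, and probed for phospho-ERK by AlphaScreen.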
Hits are given with their value; 0 = inactive; ? = inconclusive; - = no result given; ! = not confirmed by another sample; [ ] = dose if it differs, or a comment. Rows were chosen to be rich in hits. Some 1.2% of all compounds tested hit in one or more screens of this group. The call rests on the fitted dose curve; in most records, active means well fitted curve in the direction sought with a large enough effect; inconclusive means small, poorly fitted or top-dose-only effect, or another doubt; inactive means no such curve, though single readings can be large; an effect the other way counts as inactive or inconclusive.

SMILES	HttQ103 aggreg	aGal spleen mod	HTT ATP protect	GLA inh pH 4.5	ERK EGF inh
COCCNc1ncncc1-c1c(C)noc1C	-	0	0	-	-
CNCCCOc1ccc(Cl)cc1C(C)(C)C	0[9.22 µM]	0	0	0	0
COc1ccc2cc1Oc1ccc(cc1)CC1c3c(cc(OC)c4c3Oc3cc5c(cc3O4)CCNC5C2)CCN1C (centres undefined)	3.98µM	0	0[10 µM]	0	?
O=C(Nc1ccc(Cc2ccncc2)cc1)c1ccc(S(=O)(=O)N2CCCC2)cc1	11µM	0	-	0	?
Cc1cc(C)n(-c2nnc(NCc3ccc(Cl)cc3)nn2)n1	?	0	0	0	?
COC(=O)C1C(=O)c2c([nH]c(C(=O)OC3CCCCCC3)c2C)CC1C (centres undefined)	0.001µM	0	-	0	-
COCCn1c(-c2ccc(Br)cc2)csc1=Nc1cccnc1	?	0	0[10 µM]	0	?
CCCCCc1ccc(OCCOCCn2c[n+](C)c3ccccc32)c(CCCCC)c1	11µM	0	0	0	?
COc1ccc(CNC(=O)Cn2cnc3c(=O)n(C)c(=O)n(C)c32)cc1	0.631µM	0	0[0.074 µM]	0	-
COC(=O)c1ccc(C=O)cc1	-	0	0	-	-
Cc1ccc(NC(=O)Nc2ccc(C(=O)N3CCOCC3)cc2)cc1	0	0	0	0	-
Cn1c(SCC(=O)Nc2ccc3c(c2)OCCO3)nnc1-c1ccccn1	0	0	0	0	-
COC(=O)c1cc(C(=O)c2cc(Br)ccc2O)coc1=N	0	0	0	0	0
CC(=O)OC1COC(OC2C(O)C(C)OC(OC3C(OC4CCC5(C)C(CCC6(C)C5CC=C5C7CC(C)(C)CCC7(C(=O)O)CCC56C)C4(C)CO)OCC(O)C3O)C2O)C(O)C1OC(C)=O (centres undefined)	0[9.22 µM]	0	0[10 µM]	0	20µM
O=C(O)CC[C@@H](C(=O)O)N1C(=O)c2ccccc2C1=O	0[9.22 µM]	7.9µM!	0[10 µM]	0	0
CCN(CC)Cc1c(O)ccc2c(=O)c(-c3ccc4c(c3)OCCO4)coc12	11.2µM	0	0[10 µM]	0	-
Cc1ccc(Sc2ccccc2CN(C)C)c(N)c1	-	0	-	-	-
COc1ccc(/C=N/NC(=O)CSc2nnc(C)n2-c2ccccc2)c(OC)c1OC	0	0	0	0	-
CCCCCCCCC[n+]1cccc2c3ccccc3ccc21	2.5µM	0	0	0	-
O=c1cc(-c2ccccc2Cl)oc2c([N+](=O)[O-])c(O)cc(O)c12	1.78µM	0	?	0	0
C=CCN1c2ccccc2[C@]23C[C@@H](C(=O)OC)N(S(=O)(=O)c4ccc(C)cc4)C2=NC(C(=O)OC)=C(C(=O)OC)[C@H]13	-	0[17.5 µM]	0[10 µM]	0	-
O=C(OCC1OC(OC(=O)c2cc(O)c(O)c(OC(=O)c3cc(O)c(O)c(O)c3)c2)[C@@H](OC(=O)c2cc(O)c(O)c(OC(=O)c3cc(O)c(O)c(O)c3)c2)C(OC(=O)c2cc(O)c(O)c(OC(=O)c3cc(O)c(O)c(O)c3)c2)C1OC(=O)c1cc(O)c(O)c(OC(=O)c2cc(O)c(O)c(O)c2)c1)c1cc(O)c(O)c(OC(=O)c2cc(O)c(O)c(O)c2)c1 (some centres undefined)	0	0	0	?	7.9µM
Cc1ccccc1CN1CCN(CC(=O)NCc2ccccc2)C1=O	0	0	4.5µM	0	-
COc1cccc(/C=N/NC(=O)c2ccc(=O)n(C)c2)c1O	7.94µM	0	0[10 µM]	0	0
CCCNC(=O)c1cccc(Cn2nc(C)c(Br)c2C)c1	0	0	0	0	-
SMILES	HttQ103 aggreg	aGal spleen mod	HTT ATP protect	GLA inh pH 4.5	ERK EGF inh
CSc1cc(/C=N/O)c(SC)s1	12.6µM	0	0[10 µM]	0	-
O=C(Nc1ccc(F)cc1)Nc1nnc(-c2ccncc2)s1	11µM	0	0	0	-
CCN(CC)S(=O)(=O)c1ccc(Oc2ccccc2OC)cc1	0[9.22 µM]	0	0[10 µM]	0	0
O=C(c1ccccc1F)N1CCN(CC2CC3C=CC2C3)CC1 (centres undefined)	0	0	0	0	-
O=C(CSc1nnc(Cn2nnc3ccccc32)o1)N(Cc1ccc(F)cc1)c1ccccc1	13µM	0	0[10 µM]	0	-
CC1CCN(c2ncnc3ccccc23)CC1	22µM	0	0[10 µM]	0	0
Cc1ccc(NS(=O)(=O)c2ccc(Cl)c(C(=O)Nc3ccccc3-c3nc4ccccc4[nH]3)c2)cc1C	11µM	0	0[10 µM]	0	0
CC(Oc1ccc(Cl)cc1Cl)c1nc(-c2ccc(NC(=O)c3ccncc3)cc2)no1 (centres undefined)	0	0	0[10 µM]	0	0
Cc1ccc(S(=O)(=O)NC(C)(C)CSc2nncn2N)cc1	2.8µM	0	?	0	-
COCC(=O)Nc1cc(Sc2ccccc2)ccc1N=C(NC(=O)OC)NC(=O)OC	0	-	0	-	-
Cc1onc(-c2ccccc2Cl)c1C(=O)Nc1sc2c(c1C#N)CCC2	11µM	0	0[10 µM]	0	-
C=C1C=CS(=O)(=O)N(C(CC(C)C)C(=O)OC)C1 (centres undefined)	-	0	-	-	-
CC(C)CO/N=C1/C[C@@H](O)[C@@H](O)[C@@H]2[C@@H]3C(=O)N(Cc4ccccc4)C(=O)[C@H]3CC[C@H]12	-	0[17.5 µM]	0[10 µM]	-	-
COc1ccc(SCCN2CCN(CCc3ccccc3)CCC2=O)cc1	-	0	-	-	-
Cc1ccc(S(=O)(=O)NC(C)(C)CSc2nnc(Nc3ccccc3)s2)cc1	0[9.22 µM]	0	0	0	-
S=c1[nH]nc(C2CCCCC2)n1/N=C/c1ccncc1	0.224µM	0	0	0	0
CCOC(=O)c1sc(NC(=O)c2cc(-c3ccccc3C)nc3ccccc23)c(C#N)c1C	5.62µM	0	0	0	-
Cc1ccc(/C=C/C(=O)c2c(C)cc(C)[nH]c2=O)cc1	?	0	0	?	-
Cc1nc(C)n(CC(O)COc2ccc3cc(Br)ccc3c2)n1 (centres undefined)	12.6µM	0	0	0	-
CC(C)CO/N=C1/C[C@@H](O)[C@@H](O)[C@@H]2[C@@H]3C(=O)N(Cc4ccccc4)C(=O)[C@H]3CC[C@@H]12	-	0[17.5 µM]	2.8µM	-	-
Cc1ccc(NC(=O)Nc2cccnc2)cc1NC(=O)Nc1cccnc1	0[9.22 µM]	0	0[10 µM]	0	0
Brc1ccc(-c2nc(N/N=C/c3cccnc3)c3ccccc3n2)cc1	10µM	0	0	0	-
CCC(C)(C)n1nnnc1C(c1ccccc1)N1CCN(Cc2ccccc2)CC1 (centres undefined)	0[9.22 µM]	0	0[10 µM]	0	0
C[C@H]1Cc2c(-c3ccccc3)nc3c(c2CO1)CN(S(=O)(=O)c1ccc(C#N)cc1)CC3	-	0[17.5 µM]	0[10 µM]	0	-
CCCCN1C(=O)/C(=C/C=C2\N(C)c3ccccc3C2(C)C)SC1=S	12.6µM	?	0	0	-
SMILES	HttQ103 aggreg	aGal spleen mod	HTT ATP protect	GLA inh pH 4.5	ERK EGF inh
COc1ccc2cc(C(N)=O)c(=Nc3ccccc3)oc2c1	0	0	0	0	0
Cc1csc2c(N3CCN(C(=O)Nc4ccccc4)CC3)ncnc12	0[9.22 µM]	0	0[10 µM]	0	?
CN(C)CCCN(C(=O)CCc1ccccc1)c1nc2ccc(Cl)cc2s1	0	0	0[10 µM]	0	?
COc1cccc(Nc2ncc3nc(CCc4ccccc4)c(=O)n(C4CC4)c3n2)c1	-	0	0	-	0
C1CCC(C(CC2CCCCN2)C2CCCCC2)CC1 (centres undefined)	25µM!	0	0	0	0
COC(=O)c1cnn(-c2nc(OC)cc(OC)n2)c1C	0	0	0[10 µM]	0	0
CCN(CC)CCC[C@H](C)Nc1c2ccc(Cl)cc2nc2ccc(OC)cc12	?	0	0	0	0
CC(=O)c1cccc(NC(=O)Nc2cccs2)c1	12.6µM	0	0	0	-
CN1C(=O)C2(c3ccccc31)C1CCCC=C1C(C#N)=C(N)C2(C#N)C#N (centres undefined)	-	0	20µM	0	-
COc1ccccc1N1CCN(C(=O)CN(c2ccccc2OC)S(=O)(=O)c2ccccc2)CC1	5.01µM	0	0	0	-
COc1ccc(/C=N/Nc2nc(-c3cccc(S(=O)(=O)N4CCCC4)c3)cs2)cc1OC	?	0	0[10 µM]	0	0
COc1ccccc1Nc1nc(-c2ccc3c(c2)NC(=O)CO3)cs1	0	0	0	0	0
